Reference: PubChem BioAssay (NCI)
This is part of a sample that, as a whole, favours compounds with a hit. Of some 79,000 tested, about 15% had one in any assay. Active and inactive are the calls of the source. Cut-off read from the data, not from the text of the source: active = growth inhibition above about 70%; inactive = the rest.

Tests used:
[1] = NCI Yeast Anticancer Drug Screen. Data for the rad52 strain (AID 147);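 note: 0% = growth of vehicle-treated control cultures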; settings: S. cerevisiae rad52 mutant growth inhibition, active compounds read high
How it was run: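 Measured: yeast growth inhibition. System: strain with a defined DNA damage repair alteration. Reference: vehicle-treated control cultures.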

[2] = NCI Yeast Anticancer Drug Screen. Data for the wt1 strain (AID 149);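 note: 0% = growth of vehicle-treated wt1 cultures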; settings: S. cerevisiae wt1 strain (SPY 50644) growth inhibition, active compounds read high
How it was run: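 Vehicle-normalised growth inhibition; strain wt1; compound exposure.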

[3] = NCI Yeast Anticancer Drug Screen. Data for the rad50EPP+ strain (AID 151);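 note: 0% = growth of vehicle-treated control cultures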; settings: S. cerevisiae rad50 mutant strain, active compounds read high
How it was run: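 One strain with a rad50 alteration (rad50EPP+) was compound-treated, its growth then compared to that of vehicle controls.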

[4] = NCI Yeast Anticancer Drug Screen. Data for the mgt1 strain (AID 153); settings: S. cerevisiae mgt1 mutant growth inhibition, active compounds read high
How it was run: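 After exposure of the mgt1 yeast mutant to compound, growth was measured and reported as inhibition compared with vehicle controls.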

[5] = NCI Yeast Anticancer Drug Screen. Data for the rad50 strain (AID 155);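 note: 0% = growth of vehicle-only cultures of the same strain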; settings: S. cerevisiae rad50 strain growth inhibition, active compounds read high
How it was run: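 A DNA repair-deficient yeast mutant serves as the test organism; compound-induced growth inhibition is calculated against vehicle-treated cells.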

[6] = NCI Yeast Anticancer Drug Screen. Data for the mec2-1 strain (AID 157); settings: S. cerevisiae mec2-1 strain, active compounds read high
How it was run: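 Test agents were screened against the mec2-1 yeast strain, with defined DNA repair or cell cycle alteration. Growth was scored as inhibition against vehicle-only controls.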

[7] = NCI Yeast Anticancer Drug Screen. Data for the rad14 strain (AID 159);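 note: 0% = growth of vehicle-treated control cultures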; settings: S. cerevisiae rad14 strain growth inhibition, active compounds read high
How it was run: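 Vehicle-treated cultures served as the baseline for growth inhibition of a DNA repair-mutant yeast strain exposed to each compound.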

[8] = NCI Yeast Anticancer Drug Screen. Data for the sgs1 mgt1 strain (AID 161);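 note: 0% = growth of cultures given vehicle only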; settings: S. cerevisiae sgs1 mgt1 strain, active compounds read high
How it was run: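 Mutant yeast exposed to compound; growth scored against vehicle-only wells.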

[9] = NCI Yeast Anticancer Drug Screen. Data for the CLN2oe strain (AID 163);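 note: 0% = growth of vehicle-only control cultures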; settings: S. cerevisiae CLN2oe strain, active compounds read high
How it was run: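 Here, growth inhibition in a cell-cycle-altered yeast strain after compound exposure was quantified against vehicle control growth.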

[10] = NCI Yeast Anticancer Drug Screen. Data for the cln2 rad14 strain (AID 165);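 note: 0% = growth equal to vehicle treated cultures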; settings: S. cerevisiae cln2 rad14 strain, active compounds read high
How it was run: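 Growth of compound-exposed yeast (cln2 rad14 genotype) measured and expressed as inhibition relative to vehicle.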

[11] = NCI Yeast Anticancer Drug Screen. Data for the bub3 strain (AID 167); settings: S. cerevisiae bub3 mutant strain, active compounds read high
How it was run: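 Inhibition values come from growth of compound-treated mutant yeast normalised to vehicle-treated controls.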

[12] = NCI Yeast Anticancer Drug Screen. Data for the wt2 strain (AID 169);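 note: 0% = growth of vehicle-treated yeast cultures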; settings: S. cerevisiae wt2 strain growth inhibition, active compounds read high
How it was run: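 Genetically defined yeast strains from a DNA-repair/cell-cycle panel were used. Compound-exposed yeast growth was measured, and the inhibition was calculated relative to vehicle treatment.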

[13] = NCI Yeast Anticancer Drug Screen. Data for the mlh1 strain (AID 171);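 note: 0% = growth of vehicle-treated control cultures of the same strain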; settings: S. cerevisiae mlh1 strain growth inhibition, active compounds read high
How it was run: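 Here the genetically defined yeast mutant is grown with each compound, and the extent to which its growth falls below that of vehicle-exposed cells is reported.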

[14] = NCI Yeast Anticancer Drug Screen. Data for the mlh1 rad18 strain (AID 175); settings: S. cerevisiae mlh1 rad18 strain growth inhibition, active compounds read high
How it was run: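 In this whole-cell yeast screen, a strain with altered DNA damage repair is challenged with compound, and its growth is measured against matched vehicle-treated controls.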

[15] = NCI Yeast Anticancer Drug Screen. Data for the rad18 strain (AID 177); settings: S. cerevisiae rad18 mutant growth inhibition, active compounds read high
How it was run: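 Screen uses a yeast strain with a defined lesion in DNA damage repair; compound effect is read as loss of growth compared to untreated vehicle cultures.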

[16] = at 5.0 µM (retest, dose inferred, filed as 0.5)
[17] = at 50.0 µM (retest, dose inferred, filed as 5.0)

Measured: growth inhibition

CCCC/C=C/C(C)(C(=O)OCC)C(=O)OCC
active: [14]; [17] 81% | [14]; at 50.0 µM 70.2%
inactive: [1]; at 1.2 µM -5% | [1]; at 3.7 µM -5% | [1]; at 11.0 µM -1% | [1]; at 33.0 µM 4% | [1]; at 100.0 µM 22% | [2]; at 1.2 µM -5% | [2]; at 3.7 µM -5% | [2]; at 11.0 µM -5% | [2]; at 33.0 µM -7% | [2]; at 100.0 µM 3% | [3]; at 1.2 µM -3% | [3]; at 3.7 µM 0% | [3]; at 11.0 µM 4% | [3]; at 33.0 µM 9% | [3]; at 100.0 µM 16% | [4]; at 1.2 µM -4% | [4]; at 3.7 µM -4% | [4]; at 11.0 µM -4% | [4]; at 33.0 µM -2% | [4]; at 100.0 µM 16% | [5]; at 1.2 µM -6% | [5]; at 3.7 µM -5% | [5]; [16] 10% | [5]; at 11.0 µM -1% | [5]; at 33.0 µM 0% | [5]; [17] 8% | [5]; at 50.0 µM -6.4% | [5]; at 100.0 µM 19% | [6]; at 1.2 µM -2% | [6]; at 3.7 µM -4% | [6]; [16] 3% | [6]; at 11.0 µM -1% | [6]; at 33.0 µM 5% | [6]; [17] 16% | [6]; at 50.0 µM 26.9% | [6]; at 100.0 µM 25% | [7]; at 1.2 µM -5% | [7]; at 3.7 µM -5% | [7]; at 11.0 µM -1% | [7]; at 33.0 µM 3% | [7]; at 100.0 µM 15% | [8]; [16] 0% | [8]; [17] 51% | [8]; at 50.0 µM 37.6% | [9]; at 1.2 µM -3% | [9]; at 3.7 µM -7% | [9]; at 11.0 µM -8% | [9]; at 33.0 µM -1% | [9]; at 100.0 µM 12% | [10]; [16] -6% | [10]; [17] 32% | [10]; at 50.0 µM 58.5% | [11]; at 1.2 µM -6% | [11]; at 3.7 µM -5% | [11]; [16] -2% | [11]; at 11.0 µM -6% | [11]; at 33.0 µM -1% | [11]; [17] 12% | [11]; at 50.0 µM 67.8% | [11]; at 100.0 µM 19% | [12]; at 1.2 µM -4% | [12]; at 3.7 µM -4% | [12]; at 11.0 µM -6% | [12]; at 33.0 µM -4% | [12]; at 100.0 µM 14% | [13]; at 1.2 µM -4% | [13]; at 3.7 µM -3% | [13]; at 11.0 µM -1% | [13]; at 33.0 µM 5% | [13]; at 100.0 µM 29% | [14]; [16] 11% | [15]; at 1.2 µM -4% | [15]; at 3.7 µM 1% | [15]; at 11.0 µM 6% | [15]; at 33.0 µM 13% | [15]; at 100.0 µM 35%
